The whole screen tested about 57,000 […], of which about 2,900 (5.1%) were called active. No stated cut-off is given here; in the data, active = GI50 up to about 1.1 µM and inactive = higher. Only a sample is shown. Entries with a potency or affinity are not part of this list.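 Protocol summary: plate cells (96-well), add compound at 5 concentrations, incubate 48 h, interpolate endpoints linearly. Here, GI50 denotes the concentration required for 50% inhibition of growth.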

The test has as its system SNB-19. Description: NCI tumour cell line growth inhibition, 48 h.
On to “[Bis(aminomethyl)ethylmethylsilane]tetrachloroplatinum(IV), CHEMBL2146192”, for which the GI50 came out at 5.37 µM.
“[Bis(aminomethyl)tetramethylenesilane]tetrachloropaltinum(IV), CHEMBL2146189” registered a GI50 of 12.9 µM.
The result for “[Bis(aminomethyl)diethylsilane]tetrachloroplatinum(IV), CHEMBL2146203” reads 4.05 µM; that for “[Bis(aminomethyl)tetramethylenesilane]dichloropaltinum(II), CHEMBL2146205”, 47.5 µM.
The result for “mu-(1,7-nanodiamine-N,N')bis-(cis-aminedichloroplatimum (II)), CHEMBL2146215” reads 39.1 µM; that for “[Bis(aminomethyl)pentamethylenesilane]dichloropaltinum(II), CHEMBL2146202”, 2.79 µM; that for “[Bis(aminomethyl)dimethylsilane]tetrachloroplatinum(IV), CHEMBL2146190”, 8.77 µM.
The same measure for CISPLATIN, CHEMBL11359: 3.19 µM.
As to “[Bis(aminomethyl)pentamethylenesilane]tetrachloropaltinum(IV), CHEMBL2146204”, the GI50 is 8.02 µM.
The same measure for “cis-Bis[[(trimethylsilyl)methyl]amino]tetrachloroplatinum(IV), CHEMBL2146191”: 12.4 µM; for “[Bis(aminomethyl)dimethylsilane]dichloroplatinum (II), CHEMBL2146201”: 24.4 µM.
